Structures can show the parent of a compound that is named as a salt.
tested on: Saccharomyces cerevisiae BY4741 SeMeCo community; experiment: z-score of subpopulation abundance vs DMSO median, subpopulation auxotrophic for HLM; higher = larger share of this subpopulation than in DMSO controls; conditions: 10 µM; 24 h; SM minimal medium; subpopulation (auxotrophy): HLM
Description: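 Fluorescent four-plasmid SeMeCo (self-establishing metabolically cooperating S. cerevisiae BY4741 community; plasmids pH-mRuby2, pL-mWasabi, pU-eCFP, pM-TagRFP657) was grown 24 h in minimal SM medium with each Selleck FDA-approved drug at 10 µM in 384-well plates. Cells were fixed and imaged by high-content confocal microscopy. For each auxotrophic subpopulation (and the prototroph), a z-score gives the deviation from the DMSO vehicle-control population median.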

Structure (SMILES) | z-score of subpopulation abundance
CN(C)CCOc1ccc(/C(=C(/CCCl)c2ccccc2)c2ccccc2)cc1 [Toremifene Citrate] | 1.44
Cc1ccccc1C(OCCN(C)C)c1ccccc1 (stereo not given) [Orphenadrine Citrate] | -0.97
NC[C@H]1O[C@H](O[C@H]2[C@H](O[C@@H]3O[C@H](CO)[C@@H](O)[C@H]3O)[C@@H](O)[C@H](N)C[C@@H]2N)[C@H](N)[C@@H](O)[C@@H]1O [Ribostamycin Sulfate] | -0.38
NC(CO)(CO)CO [Trometamol] | -0.69
COc1nc2ccc(Br)cc2cc1[C@@H](c1ccccc1)[C@@](O)(CCN(C)C)c1cccc2ccccc12 [Bedaquiline fumarate] | -0.14
Cc1onc(-c2ccccc2)c1-c1ccc(S(N)(=O)=O)cc1 [Valdecoxib] | -0.74
COC(=O)C1=C(C)NC(C)=C(C(=O)OC(C)(C)CN(C)CCC(c2ccccc2)c2ccccc2)C1c1cccc([N+](=O)[O-])c1 (stereo not given) [Lercanidipine hydrochloride] | 0.74
C[C@@H]1CC(=O)NN=C1c1ccc(NN=C(C#N)C#N)cc1 [Levosimendan] | -0.43
Nc1c(Br)cc(Br)cc1CN[C@H]1CC[C@H](O)CC1 [Ambroxol HCl] | -0.5
CNCC[C@H](Oc1cccc2ccccc12)c1cccs1 [Duloxetine HCl] | -0.84
CCCCCCCCCCCCCCCCOP(=O)([O-])OCC[N+](C)(C)C [Miltefosine] | 15.6
N#CC(c1ccc(Cl)cc1)c1c(Cl)cc(-n2ncc(=O)[nH]c2=O)cc1Cl (stereo not given) [Diclazuril] | 0.16
COc1ccc(NS(=O)(=O)c2ccc(N)cc2)nn1 [Sulfamethoxypyridazine] | -1.06
Oc1ccc(Cl)c2cccnc12 [Cloxiquine] | 64
COc1cc(/C=C/C(=O)N2CCN(CC(=O)N3CCCC3)CC2)cc(OC)c1OC [Cinepazide maleate] | -0.01
CN(Cc1cnc2nc(N)nc(N)c2n1)c1ccc(C(=O)N[C@@H](CCC(=O)O)C(=O)O)cc1 [Methotrexate disodium] | 14.3
CO[C@H]1O[C@@H]2O[C@@]3(C)CC[C@H]4[C@H](C)CC[C@@H]([C@H]1C)[C@@]24OO3 [Artemether] | -0.27
C#CCC(Cc1cnc2nc(N)nc(N)c2n1)c1ccc(C(=O)N[C@@H](CCC(=O)O)C(=O)O)cc1 (stereo not given in full) [Pralatrexate] | 4.47
OB1OCc2cc(F)ccc21 [Tavaborole (AN-2690)] | 98
CN1CCN(C2=Nc3cc(Cl)ccc3Nc3ccccc32)CC1 [Clozapine] | -0.52

Structure (SMILES) | z-score of subpopulation abundance
CC(C)(C)C1CCC(CC2=C(O)c3ccccc3C(=O)C2=O)CC1 (stereo not given) [Buparvaquone] | 0.05
CCCN1C[C@H](C)[C@@H](O)[C@](C)(O)[C@@H](CC)OC(=O)[C@H](C)[C@@H](O[C@H]2C[C@@](C)(OC)[C@@H](O)[C@H](C)O2)[C@H](C)[C@@H](O[C@@H]2O[C@H](C)C[C@H](N(C)C)[C@H]2O)[C@](C)(O)C[C@H]1C [Gamithromycin] | -0.18
CCC[C@@H]1C[C@@H](C(=O)N[C@@H]([C@H]2O[C@H](SC)[C@H](O)[C@@H](O)[C@H]2O)[C@@H](C)O)N(C)C1 [Lincomycin Hydrochloride Monohydrate] | -0.3
NCCNc1ccc(NCCN)c2c1C(=O)c1ccncc1C2=O [Pixantrone Maleate] | -2.2
CCCN[C@H]1CCc2nc(N)sc2C1 [Pramipexole 2HCl Monohydrate] | -0.59
C[C@@H](NCCCc1cccc(C(F)(F)F)c1)c1cccc2ccccc12 [Cinacalcet HCl] | 0.67
CCN(CC)CCOC(=O)c1ccc(N)cc1 [Procaine] | -1.03
COc1cccc(-c2c(C)n(Cc3c(F)cccc3C(F)(F)F)c(=O)n(C[C@H](NCCCC(=O)O)c3ccccc3)c2=O)c1F [Elagolix Sodium] | -0.27
CCC1(c2ccccc2)C(=O)NCNC1=O [Primidone] | 0.29
Cc1nc(Nc2ccc(F)cc2)nc(N2CCc3ccccc3C2C)c1C (stereo not given) [Revaprazan Hydrochloride] | -0.32
CC(C)[C@H](N)C(=O)OCC(CO)OCn1cnc2c(=O)[nH]c(N)nc21 (stereo not given in full) [Valganciclovir HCl] | 0.99
CCCN[C@H]1CCc2nc(N)sc2C1 [Pramipexole] | 0.06
COc1ccc2c(c1)c(CC(=O)O)c(C)n2C(=O)c1ccc(Cl)cc1 [Indomethacin] | -1.07
CC(C)COCC(CN(Cc1ccccc1)c1ccccc1)N1CCCC1 (stereo not given) [Bepridil hydrochloride] | 2.56
CCCCCc1ccc(C)cc1O [Amylmetacresol] | 0.52
CCOC(=O)c1c(CSc2ccccc2)n(C)c2cc(Br)c(O)c(CN(C)C)c12 [Arbidol HCl] | 0.87
CCC(=O)NS(=O)(=O)c1ccc(-c2c(-c3ccccc3)noc2C)cc1 [Parecoxib] | 0.22
COc1cc(NS(=O)(=O)c2ccc(N)cc2)nc(OC)n1 [SulfadiMethoxine sodium] | 0
CC1(C)[C@H](C(=O)O)N2C(=O)C[C@H]2S1(=O)=O [Sulbactam sodium] | -0.2
CC(=O)NO [Acetohydroxamic acid] | 0.6

Source: the supplement of paper PMC8975748
